Experimental data published in ChEMBL document CHEMBL3988442, “University of Dundee, Small-Polar-MMV Screening Library” (2021).
For some assays here: Results with a measured potency or affinity are listed apart.

Assays:
Design in all cases: scale not given: direction of the effect not stated beside the values
[1] = target: Protein translocase subunit SecA (Escherichia coli (strain K12)) (UniProt P10408); assay: Assay to Identify E. coli SecA ATPase Inhibitors; format: functional; conditions: 30 µM
[2] = target: T1, Ubiquitin-activating enzyme e1, putative (Leishmania donovani (strain BPK282A1)) (UniProt E9BSI1); assay: Leishmania donovani Ubiquitin Activating Enzyme (LdE1); format: functional; conditions: 30 µM
T1 sequence (whole entry): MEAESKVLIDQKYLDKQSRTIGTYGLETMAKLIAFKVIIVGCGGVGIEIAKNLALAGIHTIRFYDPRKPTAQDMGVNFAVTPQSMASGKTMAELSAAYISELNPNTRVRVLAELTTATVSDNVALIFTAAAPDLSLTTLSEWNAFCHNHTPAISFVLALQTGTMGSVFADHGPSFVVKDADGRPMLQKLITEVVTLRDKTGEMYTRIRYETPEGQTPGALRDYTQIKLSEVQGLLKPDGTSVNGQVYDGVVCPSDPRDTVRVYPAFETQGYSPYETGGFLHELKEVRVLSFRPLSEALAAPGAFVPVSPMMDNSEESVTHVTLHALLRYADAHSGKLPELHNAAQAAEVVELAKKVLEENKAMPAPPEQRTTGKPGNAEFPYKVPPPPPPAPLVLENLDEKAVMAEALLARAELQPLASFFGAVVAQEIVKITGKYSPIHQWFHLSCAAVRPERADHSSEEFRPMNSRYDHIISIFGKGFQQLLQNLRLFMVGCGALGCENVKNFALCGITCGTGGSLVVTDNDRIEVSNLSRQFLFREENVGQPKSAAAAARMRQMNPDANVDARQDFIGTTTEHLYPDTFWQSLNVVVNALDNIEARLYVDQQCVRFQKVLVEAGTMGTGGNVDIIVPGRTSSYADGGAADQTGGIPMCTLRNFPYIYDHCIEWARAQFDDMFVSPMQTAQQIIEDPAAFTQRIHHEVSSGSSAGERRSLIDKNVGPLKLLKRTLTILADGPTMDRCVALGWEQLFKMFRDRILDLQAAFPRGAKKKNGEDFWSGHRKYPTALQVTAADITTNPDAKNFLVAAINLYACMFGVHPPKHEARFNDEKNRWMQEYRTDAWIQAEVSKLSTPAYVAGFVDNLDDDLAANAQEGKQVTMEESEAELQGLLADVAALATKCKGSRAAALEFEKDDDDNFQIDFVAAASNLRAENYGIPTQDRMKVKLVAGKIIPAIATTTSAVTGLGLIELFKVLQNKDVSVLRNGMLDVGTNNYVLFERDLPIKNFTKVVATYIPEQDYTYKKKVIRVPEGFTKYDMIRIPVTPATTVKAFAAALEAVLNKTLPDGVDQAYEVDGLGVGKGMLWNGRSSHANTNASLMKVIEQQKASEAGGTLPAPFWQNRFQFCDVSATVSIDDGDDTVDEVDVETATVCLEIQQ

[3] = target: AMP-activated protein kinase, AMPK (Homo sapiens) (UniProt P54646+O43741+P54619+Q9UGJ0+Q9Y478+Q13131+Q9UGI9); assay: AMP-dependent Kinase enzyme assay. An in vitro enzyme assay that detects ADP turnover that is directly proportional to AMPK activity. This uses naive AMPK that is activated during the assay with MK-8722; format: functional; conditions: 30 µM
[4] = target: Sialic acid-binding Ig-like lectin 9 (Homo sapiens) (UniProt Q9Y336); assay: Hs-Siglec9 ALPHAscreen SOP 20170721; conditions: 10 µM
[5] = tested on: Trypanosoma cruzi; assay: Trypanosoma cruzi phosphomannomutase and mannose-1-phosphate guanylyltransferase assay; format: functional; conditions: 10 µM
[6] = target: T2, Arginase-2, mitochondrial (Homo sapiens) (UniProt P78540); assay: in vitro enzyme assay to detect the production of urea directly proportional to the activity of Arginase II; format: functional; conditions: 33.3 µM; note: in the data most compounds retested in dose-response had high values
T2 sequence (whole entry): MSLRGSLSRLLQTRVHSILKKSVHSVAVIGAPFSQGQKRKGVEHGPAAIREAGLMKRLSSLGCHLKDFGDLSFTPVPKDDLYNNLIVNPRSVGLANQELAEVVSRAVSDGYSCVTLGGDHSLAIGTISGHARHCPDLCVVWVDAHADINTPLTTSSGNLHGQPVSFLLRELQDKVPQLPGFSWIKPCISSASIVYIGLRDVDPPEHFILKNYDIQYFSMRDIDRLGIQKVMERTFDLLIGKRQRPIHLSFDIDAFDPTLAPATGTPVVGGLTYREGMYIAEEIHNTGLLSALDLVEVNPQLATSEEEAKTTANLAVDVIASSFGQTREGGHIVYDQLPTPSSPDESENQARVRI

[7] = target: T3, Proteasome subunit beta (Trypanosoma cruzi) (UniProt O96673); assay: Trypanosoma cruzi proteasome chymotrypsin-like activity (TcProtChymo) assay.; note: in the data most compounds retested in dose-response had high values; format: functional; conditions: 9.37 µM
T3 sequence (whole entry): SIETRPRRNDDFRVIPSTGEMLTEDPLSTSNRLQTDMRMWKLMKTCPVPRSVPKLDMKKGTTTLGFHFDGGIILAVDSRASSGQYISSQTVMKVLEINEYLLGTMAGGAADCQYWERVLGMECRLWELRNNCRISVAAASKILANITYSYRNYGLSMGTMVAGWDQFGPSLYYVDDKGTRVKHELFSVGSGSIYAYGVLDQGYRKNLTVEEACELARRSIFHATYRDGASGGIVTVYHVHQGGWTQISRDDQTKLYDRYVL

[8] = organism: Homo sapiens; assay: To identify inhibition of the IFN signalling (Jak-Stat) pathway via expression of an eGFP reporter gene under the control of an IFN-stimulated response element (ISRE) containing MxA promoter.; format: functional; conditions: 30 µM
[9] = target: T4, Tyrosyl-tRNA synthetase, putative (Trypanosoma cruzi (strain CL Brener)) (UniProt Q4DSP6); assay: Trypanosoma cruzi tyrosyl tRNA synthetase (TcYRS) _High Tyrosine SOP; format: functional; conditions: 30 µM; note: in the data most compounds retested in dose-response had high values
T4 sequence (whole entry): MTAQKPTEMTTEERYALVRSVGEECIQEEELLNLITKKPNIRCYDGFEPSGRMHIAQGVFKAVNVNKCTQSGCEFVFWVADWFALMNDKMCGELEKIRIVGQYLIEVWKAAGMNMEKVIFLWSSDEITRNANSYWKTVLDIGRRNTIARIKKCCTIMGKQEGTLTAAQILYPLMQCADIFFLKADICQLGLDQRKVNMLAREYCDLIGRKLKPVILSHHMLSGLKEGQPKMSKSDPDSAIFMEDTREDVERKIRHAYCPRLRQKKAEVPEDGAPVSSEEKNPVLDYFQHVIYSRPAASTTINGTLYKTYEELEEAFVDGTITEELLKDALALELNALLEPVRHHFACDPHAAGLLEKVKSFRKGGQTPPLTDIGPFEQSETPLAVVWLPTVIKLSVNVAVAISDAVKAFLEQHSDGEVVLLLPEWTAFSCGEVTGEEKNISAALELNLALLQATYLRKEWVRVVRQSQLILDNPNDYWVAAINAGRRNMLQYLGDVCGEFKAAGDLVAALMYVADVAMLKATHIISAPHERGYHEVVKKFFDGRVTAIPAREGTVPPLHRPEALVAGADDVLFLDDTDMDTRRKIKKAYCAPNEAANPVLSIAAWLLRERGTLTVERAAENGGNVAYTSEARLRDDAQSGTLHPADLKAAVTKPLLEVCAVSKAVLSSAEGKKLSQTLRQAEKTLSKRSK

[10] = target: T4, Tyrosyl-tRNA synthetase, putative (Trypanosoma cruzi (strain CL Brener)); assay: Trypanosoma cruzi tyrosyl tRNA synthetase (TcYRS) SOP; format: functional; conditions: 30 µM
[11] = target: Chromo domain-containing protein 1 (Saccharomyces cerevisiae (strain ATCC 204508 / S288c) (Baker's yeast)) (UniProt P32657); assay: ScCHD-1 Enzyme Inhibition Assay; format: functional; conditions: 30 µM; note: in the data most compounds retested in dose-response had high values
Chain of Chromo domain-containing protein 1 (Saccharomyces cerevisiae (strain ATCC 204508 / S288c) (Baker's yeast)) (P32657 whole entry, the tested form may be a part): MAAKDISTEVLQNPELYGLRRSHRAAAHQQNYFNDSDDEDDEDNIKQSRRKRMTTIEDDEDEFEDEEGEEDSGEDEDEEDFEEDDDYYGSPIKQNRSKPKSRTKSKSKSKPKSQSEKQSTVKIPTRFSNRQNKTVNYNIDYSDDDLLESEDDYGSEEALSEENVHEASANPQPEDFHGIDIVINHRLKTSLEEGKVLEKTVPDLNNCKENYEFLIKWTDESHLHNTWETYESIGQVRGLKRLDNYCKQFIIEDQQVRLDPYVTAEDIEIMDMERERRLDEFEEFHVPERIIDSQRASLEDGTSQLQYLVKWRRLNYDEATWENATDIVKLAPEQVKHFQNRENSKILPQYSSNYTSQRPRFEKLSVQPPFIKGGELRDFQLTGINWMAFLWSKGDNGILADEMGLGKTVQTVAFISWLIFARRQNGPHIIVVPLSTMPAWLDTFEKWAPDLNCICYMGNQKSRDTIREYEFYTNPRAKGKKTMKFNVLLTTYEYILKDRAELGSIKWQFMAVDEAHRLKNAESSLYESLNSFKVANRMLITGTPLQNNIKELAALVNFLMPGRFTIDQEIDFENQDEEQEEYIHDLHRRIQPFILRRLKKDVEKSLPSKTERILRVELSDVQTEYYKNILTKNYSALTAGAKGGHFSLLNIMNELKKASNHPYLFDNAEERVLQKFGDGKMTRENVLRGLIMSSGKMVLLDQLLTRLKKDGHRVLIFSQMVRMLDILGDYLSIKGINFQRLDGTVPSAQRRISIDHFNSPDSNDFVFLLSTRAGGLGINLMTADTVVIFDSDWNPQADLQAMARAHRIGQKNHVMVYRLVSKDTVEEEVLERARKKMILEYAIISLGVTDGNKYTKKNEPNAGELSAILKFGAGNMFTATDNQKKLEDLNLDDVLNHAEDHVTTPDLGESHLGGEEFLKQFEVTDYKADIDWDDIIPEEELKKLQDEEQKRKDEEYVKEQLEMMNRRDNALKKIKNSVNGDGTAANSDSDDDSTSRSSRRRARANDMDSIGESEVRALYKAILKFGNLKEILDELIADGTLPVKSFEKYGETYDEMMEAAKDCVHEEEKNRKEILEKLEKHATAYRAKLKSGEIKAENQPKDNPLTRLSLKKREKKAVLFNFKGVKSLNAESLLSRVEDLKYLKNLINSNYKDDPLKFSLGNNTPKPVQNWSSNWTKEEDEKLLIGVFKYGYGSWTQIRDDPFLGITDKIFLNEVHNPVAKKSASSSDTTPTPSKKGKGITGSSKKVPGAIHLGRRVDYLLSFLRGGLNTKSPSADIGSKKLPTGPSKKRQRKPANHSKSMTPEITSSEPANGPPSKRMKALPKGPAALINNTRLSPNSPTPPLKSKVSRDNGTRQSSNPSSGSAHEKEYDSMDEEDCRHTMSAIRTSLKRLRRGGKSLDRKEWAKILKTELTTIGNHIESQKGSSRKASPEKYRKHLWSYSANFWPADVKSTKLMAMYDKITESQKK

Chain of Protein translocase subunit SecA (Escherichia coli (strain K12)) (P10408 whole entry): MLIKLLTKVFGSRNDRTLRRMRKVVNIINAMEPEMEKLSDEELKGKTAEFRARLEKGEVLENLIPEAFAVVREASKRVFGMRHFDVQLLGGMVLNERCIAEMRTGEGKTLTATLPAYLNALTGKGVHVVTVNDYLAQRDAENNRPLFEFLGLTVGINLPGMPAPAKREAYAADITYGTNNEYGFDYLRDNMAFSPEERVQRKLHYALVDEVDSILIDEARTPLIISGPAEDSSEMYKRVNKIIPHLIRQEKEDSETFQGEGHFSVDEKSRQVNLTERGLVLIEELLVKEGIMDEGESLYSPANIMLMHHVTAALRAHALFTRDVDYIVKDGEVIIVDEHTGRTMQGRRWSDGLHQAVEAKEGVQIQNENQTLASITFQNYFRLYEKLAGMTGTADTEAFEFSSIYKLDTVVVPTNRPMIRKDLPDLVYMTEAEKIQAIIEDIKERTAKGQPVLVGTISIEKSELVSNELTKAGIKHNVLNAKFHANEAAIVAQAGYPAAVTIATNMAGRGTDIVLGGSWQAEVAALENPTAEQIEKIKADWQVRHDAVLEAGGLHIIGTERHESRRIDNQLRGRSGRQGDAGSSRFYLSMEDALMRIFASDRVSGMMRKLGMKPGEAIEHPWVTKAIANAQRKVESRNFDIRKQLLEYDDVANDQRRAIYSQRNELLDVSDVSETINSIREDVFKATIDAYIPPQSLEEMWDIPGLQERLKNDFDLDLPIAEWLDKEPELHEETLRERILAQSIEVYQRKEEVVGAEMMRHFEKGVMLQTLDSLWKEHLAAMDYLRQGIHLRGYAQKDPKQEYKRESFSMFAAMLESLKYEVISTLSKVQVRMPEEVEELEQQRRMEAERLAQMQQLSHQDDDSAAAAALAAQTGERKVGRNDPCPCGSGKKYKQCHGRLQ
Chain of Sialic acid-binding Ig-like lectin 9 (Homo sapiens) (Q9Y336 whole entry): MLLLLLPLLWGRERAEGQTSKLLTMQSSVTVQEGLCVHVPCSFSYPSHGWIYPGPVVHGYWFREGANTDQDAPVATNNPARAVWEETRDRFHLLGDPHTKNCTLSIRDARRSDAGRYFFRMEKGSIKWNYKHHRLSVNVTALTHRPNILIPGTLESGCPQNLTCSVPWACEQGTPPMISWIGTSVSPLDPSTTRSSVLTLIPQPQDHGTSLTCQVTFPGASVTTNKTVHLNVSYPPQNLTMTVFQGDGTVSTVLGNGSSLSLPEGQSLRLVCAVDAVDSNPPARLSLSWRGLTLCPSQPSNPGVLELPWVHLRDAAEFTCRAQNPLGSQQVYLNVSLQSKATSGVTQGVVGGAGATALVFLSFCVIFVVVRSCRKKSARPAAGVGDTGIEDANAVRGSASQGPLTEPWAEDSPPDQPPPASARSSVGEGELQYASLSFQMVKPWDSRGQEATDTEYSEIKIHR

| Structure (SMILES) | Percent Effect [1] | Percent Effect [2] | Percent Effect [3] | Percent Effect [4] | Percent Effect [5] | Percent Effect [6] | Percent Effect [7] | Percent Effect [8] | Percent Effect [9] | Percent Effect [10] | Percent Effect [11] |
| --- | --- | --- | --- | --- | --- | --- | --- | --- | --- | --- | --- |
| Cc1ccccc1Oc1ncccc1CNS(C)(=O)=O | -5.18% | 15.6% | -0.858% | 12.6% | 8.16% | -8.28% | 1.33% | 0.0503% | 5.38% | 11.1% | -7.62% |
| Cn1cnnc1C1CCCN(C(=O)c2n[nH]c3ccccc23)C1 (configuration not stated) | -3.18% | 18.2% | -8.06% | -14.8% | 5.19% | -3.16% | 13.8% | -1.86% | 8.57% | 32.9% | -21.5% |
| Cc1ccc(NC(=O)N(C)Cc2cnn(C)c2)cc1OCC(F)F | -9.52% | 2.7% | -18.9% | 28% | 12.4% | -11.2% | 6.67% | 11.9% | 3.45% | 23.5% | -16.1% |
| Cc1cc(OCC(=O)NC(C)c2ccc(N3CCOCC3)cc2)no1 (configuration not stated) | -4.84% | 18.2% | -0.141% | 11.2% | 5.61% | -89.7% | 8.15% | -3.73% | 3.23% | 13.6% | -6.7% |
| CN(C)c1ncnc2c1CCN(CC1CCOC1)CC2 (configuration not stated) | -2.84% | 8.11% | 4.65% | -0.235% | -3.42% | -2.87% | 18.6% | -8.93% | 3.24% | 15.4% | 0.421% |
| COc1cc(C)c(CN2CCC3(CC2)C(C(=O)O)CC(=O)N3C)cc1C (configuration not stated) | -0.465% | 16% | -9.44% | 6.22% | 0.682% | 6.77% | 10.3% | 22.7% | 3.83% | 18.5% | -3.84% |
| Cc1noc(C)c1C(=O)N1CCCC1c1c(C)nn(C)c1Cl (configuration not stated) | -4.44% | 7.59% | -2.1% | 8.04% | 5.38% | -4.56% | -1.72% | 4.02% | 2.46% | 8.86% | -0.777% |
| CC1(NC(=O)Cc2csc(C(C)(C)C)n2)CCS(=O)(=O)C1 (configuration not stated) | -7.31% | 19.2% | -17.7% | 20.2% | 9.01% | 7.27% | 13.7% | 17.5% | 4.3% | 17.5% | -4.8% |
| Cc1cccc(NC2CCN(C(=O)Nc3cccc4[nH]ccc34)CC2)n1 | -6.98% | 17.7% | -19.6% | 10.2% | 6.7% | -7.22% | 3.85% | -7.19% | 4.43% | 16.5% | -8.65% |
| CC(=O)NCCc1ccc(S(=O)(=O)N(CC(C)C)C(C)C)s1 | 3% | 4.17% | 30.7% | 4.43% | -6.9% | -0.883% | 18.2% | 16.9% | -2.1% | -5.13% | 106% |
| N#Cc1ccc(C(=O)N2CCn3c(Cn4cccn4)cnc3C2)cc1 | -4.62% | 2.67% | 0.576% | 1.75% | -3.86% | -57.5% | 5.98% | -6.78% | 2.08% | 7.5% | -3.56% |
| COc1ccc2c(c1)C1(CCN(Cc3ccoc3)CC1)N(C)CC2 | -1.9% | 5.2% | 2.57% | 3.45% | -0.0986% | -7.1% | 20% | -0.746% | -1.06% | 8.97% | -9.11% |
| CCc1nnc2n1CCN(CCS(=O)(=O)c1ccccc1)C2 | -7.25% | 13% | 6.16% | 15.6% | -3.37% | 1.07% | -2.87% | 4.97% | 0.971% | 7.32% | -3.89% |
| OC(COCc1ccccc1Cl)CN1CC(n2cccn2)C1 (configuration not stated) | 1.1% | -15.8% | 3.43% | -0.349% | -1.5% | 6.9% | 14.5% | 9.39% | 4.41% | 0% | -9.18% |
| Cc1ccc(CN2CCn3c(C(=O)N(C)C)cnc3C2)s1 | -2.48% | 10.7% | 8.35% | -0.423% | -4.53% | 3.5% | 7.67% | 3.77% | 3.19% | 8.97% | -5.78% |
| CNC(=O)NC(=O)CN1CCC(c2cccc(F)c2)C1 (configuration not stated) | -1.99% | 0% | 5.35% | -0.914% | -2.82% | 2.3% | -2.51% | 11.3% | 2.45% | 4.88% | 4.66% |
| CN1CC(=O)N(c2cccnc2)CC12CCN(C(=O)c1cccnc1)C2 (configuration not stated) | 1.61% | 10.7% | 11% | -7.78% | -3.09% | -53.9% | 14.5% | 2.71% | 6.25% | 10% | -5.77% |
| CC(C)c1nnc2ccc(N3CCC(C(N)=O)CC3)nn12 | -7.89% | 1.33% | 11.2% | 0.782% | -4.52% | -8.63% | 3.14% | -2.58% | -1.06% | 0% | -7.68% |
| CC(CNC(=O)c1ccc(Cl)cc1I)N1CCCC1 (configuration not stated) | -0.489% | -2.7% | -6.38% | -1.77% | 7.53% | -2.38% | 27.4% | -7.67% | 6.88% | 12.2% | 51.2% |
| CCc1c(C)nc2cc(C3CCN(Cc4ccccc4F)C3)nn2c1O (configuration not stated) | 0.76% | -14.9% | -7.43% | -10.9% | -2.77% | 2.09% | 20.9% | 17% | 4.3% | 9.09% | -7.83% |
| CCc1nc(CN2CCCN(Cc3cnn(C)c3)CC2)no1 | 2.29% | 5.48% | -1.06% | 0.0732% | -2.35% | 0% | 17.2% | 3.79% | 4.3% | 12.5% | -13.7% |
| CCN1CCN(C2CCN(Cc3ncc(C(C)(C)C)o3)CC2)C1=O | -2.95% | -7.79% | 6.42% | 7.85% | 1.47% | -1.47% | 7.2% | -13.2% | 6.67% | 7.06% | -19.1% |
